# FH mod: Identification of activators of human fumarate hydratase by quantitative high-throughput screening. Fumarate hydratase, mitochondrial (Homo sapiens), P07954. FH coupled MDH/diaphorase resazurin fluorescence, 15 min. Potency, µM (top dose mostly 79.9 µM), for inactives: at the highest dose activity change, negative = inhibition, most hits filed as inhibitors. 54,000 tested, 0.22% active. AID 1347055, 2019; also: potency is read from the fitted curve at half-maximal effect; % is scaled to controls: 0 for no effect and ±100 for the full control effect; the screen sought activators but most active calls are inhibition curves; nearly all actives have a fitted effect of over 45% in size
# HTT-AS act: HTT-AS promoter activation; Potency, µM (highest dose often 57.5 µM), inactives show at the highest dose activity change, positive = activation, hits mostly activators; HEK293 HTT-AS promoter firefly luciferase reporter, 24 h; response scale: percent change from vehicle, -100% = no light; 48,000 tested, 0.24% active; AID 1508624; also: potency is read from the fitted curve at half-maximal effect; nearly all actives have a fitted effect of over 55% in size
#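 Firefly luciferase readout (Dual-Glo, 10 min RT) after 24 h, 37 °C compound exposure (final up to 57.5 uM) of HEK293 reporter cells cultured 24 h beforehand; PTC124 at 50 uM final as control inhibitor; activity scaled vehicle 0%, zero RLU -100%.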
# DRV1 agonist: agonists of human resolvin D1 receptor DRV1 (GPR32) | 48,000 tested, 2.5% active | AID 1346428 | CHO-K1 GPR32 beta-arrestin PathHunter luminescence, 90 min; zero percent set by DMSO-only wells | activation, % at 76.9 µM | O75388;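 active = activation of at least 60% and not above a set upper limit, about 1 call in 100 departs from these limits; inconclusive = activation of 40% to 60%, or above that upper limit; inactive = activation under 40%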; also: 0% is about no effect
#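 Readings come from a cell-based beta-arrestin complementation format: CHO-K1 GPR32 stable cells (2,500/well) treated 90 min with compounds, then beta-Gal substrate added for 1 h before chemiluminescence imaging.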
# GALC G270D act: galactocerebrosidase G270D activity enhancement, cell-based; Potency, µM (series often up to 57.5 µM), actives largely listed as activators; 145M-Twi-hGALC-G270D cells, HMU-beta-Gal fluorescence, 48 h; P54803; 45,000 tested, 0.1% active; also: potency is read from the fitted curve at half-maximal effect; 0% is about no effect; nearly all actives have a fitted effect of over 65% in size
# Target sequence (P54803 whole entry G286D): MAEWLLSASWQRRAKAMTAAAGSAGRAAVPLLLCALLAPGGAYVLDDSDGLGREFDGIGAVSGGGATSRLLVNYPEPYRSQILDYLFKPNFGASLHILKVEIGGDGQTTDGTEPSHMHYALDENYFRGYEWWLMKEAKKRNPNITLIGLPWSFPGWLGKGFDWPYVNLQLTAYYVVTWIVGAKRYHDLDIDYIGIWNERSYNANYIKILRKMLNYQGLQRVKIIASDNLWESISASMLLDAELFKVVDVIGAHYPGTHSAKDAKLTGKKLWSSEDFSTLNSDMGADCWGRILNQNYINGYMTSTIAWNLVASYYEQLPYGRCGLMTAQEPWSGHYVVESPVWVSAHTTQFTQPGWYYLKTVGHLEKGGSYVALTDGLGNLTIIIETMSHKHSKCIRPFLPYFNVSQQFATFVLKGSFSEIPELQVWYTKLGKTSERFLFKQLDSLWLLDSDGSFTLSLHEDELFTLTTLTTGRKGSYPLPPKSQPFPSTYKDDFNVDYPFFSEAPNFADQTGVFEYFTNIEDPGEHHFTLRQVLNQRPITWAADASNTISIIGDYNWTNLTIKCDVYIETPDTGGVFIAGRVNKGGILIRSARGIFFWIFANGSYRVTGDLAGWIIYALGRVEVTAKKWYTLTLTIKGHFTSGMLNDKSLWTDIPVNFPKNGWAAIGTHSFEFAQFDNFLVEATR
#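 qHTS, 1536-well; 145M-Twi-hGALC-G270D cells (WT line also made) in DMEM/F12 + 10% FBS; compound incubation on live cells; HMU-β-gal 0.1 mM final, pH 5.2, NaTC; carbonate stop; fluorescence increase = enhanced residual activity.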
# B2AR arrestin ag: ADRB2 beta-arrestin recruitment; P07550; HTLA Tango cells, beta-arrestin recruitment, luciferase luminescence, 18 h; Potency, µM (highest dose often 46.1 µM), usual class: activators; 44,000 tested, under 10 active; AID 1347077;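 also: potency is read from the fitted curve at half-maximal effect; 0% = DMSO and full agonism = EC100 isoproterenol or metaproterenol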
#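 Tango cell line, 1% FBS DMEM; cpd titration up to 46 microM; 18 hr, 37 degrees C, 5% CO2. Luciferin/ATP substrate mix added, 15 min RT, luminescence. %Activity, CRC fitting, curve-class categorization.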
# HTT promoter inh: inhibitors of huntingtin promoter activity; HEK293 HTT promoter firefly luciferase reporter, 24 h; Potency, µM (doses to about 57.5 µM), for inactives: top-dose activity change, negative = inhibition, actives largely listed as inhibitors; 48,000 tested, 0.93% active; AID 1508623; also: potency is read from the fitted curve at half-maximal effect; nearly all actives have a fitted effect of over 50% in size
#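 HEK293 cells carrying firefly luciferase reporters were seeded at 2,500 per well in Opti-MEM and cultured for 24 h. They were then treated with compounds at up to 57.5 uM final for 24 h at 37 degrees C before Dual-Glo luminescence readout.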
# The depositor's hits bear a star; i = inactive; ? = inconclusive; / = not tested or not shown; [ ] = another dose, or the depositor's remark. Hits are enriched below; roughly 3.7% of the tested compounds scored in any of these assays. Unless noted, calls follow the shape of the dose curve; as a rule, active = well fitted curve in the direction sought with a large enough effect; inconclusive = small, poorly fitted or top-dose-only effect, or another doubt; inactive = no such curve, though single readings can be large; an effect the other way counts as inactive or inconclusive.
SMILES,FH mod,HTT-AS act,DRV1 agonist,GALC G270D act,B2AR arrestin ag,HTT promoter inh
CCOC(=O)c1ccc2ncc(C(=O)OCC)c(NCCc3ccc(OC)c(OC)c3)c2c1,?,-18.4%,-22.7,i,i,-19.1%
Cn1cc(S(=O)(=O)c2ccc(Cl)cc2)c2cccc(N3CCNCC3)c21,20.6%,/,/,/,/,/
COc1ccc(-n2ccnc(NCc3ccccc3Cl)c2=O)cc1OC,8.1%,-6.0%,6.0,i,i,-3.5%
COc1ccc(C(=O)N2CCC(c3nc4ccccc4s3)CC2)cc1Cl,?,-31.7%,75.5*,i,i,?
CS(=O)(=O)NCC1CCC(Nc2nc3c(s2)CCSc2ccccc2-3)CC1 (stereo unspecified),-8.1%,/,/,/,/,/
CC(C)=CCc1ccc(Oc2c(O)cc(C)cc2CO)c(C(=O)O)c1O,-1.1%[53.3 µM],/,/,/,/,/
CCc1ccc(-c2nc(CSCC(=O)NCCc3ccccc3)c(C)o2)cc1,-5.6%,/,/,/,/,/
O=C(Nc1ccccc1C(=O)Nc1ccc(CCO)cc1)c1ccc([N+](=O)[O-])cc1,4.3%,/,/,/,/,/
COc1ccccc1CNS(=O)(=O)c1cc(C(=O)Nc2cccc(C(F)(F)F)c2)ccc1F,?,-46.9%,15.4,i,i,28.2µM*
COc1cc(C(=O)OC[C@H]2O[C@@H](Oc3ccccc3/C=C/C(=O)O)[C@H](O)[C@@H](O)[C@@H]2O)cc(OC)c1OC,-1.7%[53.3 µM],/,/,/,/,/
C=C1C(=O)O[C@@H]2C(OC(=O)/C(C)=C\C)/C(C)=C\C(=O)/C=C(\C)C[C@H](O)[C@@H]12 (stereo partly specified),-0.5%[53.3 µM],/,/,/,/,/
CCC(C(=O)Nc1ccc(C)c(Cl)c1)n1c(=O)c(-c2ccccc2NC(C)=O)nc2ccccc21 (stereo unspecified),-28.0%,-43.9%,-14.5,i,i,22.4µM*
COC1=C(OC)C(=O)C(CCCCCCCCCCO)=C(C)C1=O,19.3µM*,-16.9%,46.3,i,/,?
CCCC(NC(=O)/C(C#N)=C/c1cccc(Br)n1)c1ccccc1 (stereo unspecified),-10.0%,/,/,/,/,/
CCC(C)(OC(C)=O)C(=O)O[C@H]1[C@H](OC(C)=O)[C@]2(CO)[C@H](O)[C@H](O)[C@]3(C)C(=CCC4[C@@]5(C)CC[C@H](O[C@@H]6O[C@H](C(=O)O)[C@@H](O)[C@H](O[C@@H]7OC[C@H](O)[C@H](O[C@@H]8OC[C@H](O)[C@H](O)[C@H]8O)[C@H]7O)[C@H]6O[C@@H]6O[C@H](CO)[C@@H](O)[C@H](O)[C@H]6O)C(C)(C)C5CC[C@]43C)[C@@H]2CC1(C)C (stereo partly specified),1.0%[13.5 µM],/,/,/,/,/
Cc1cccc(NC(=O)CSc2nc3ccc(NC(=O)COc4ccccc4F)cc3s2)c1,-10.0%,-20.3%,-3.9,i,i,-23.5%
C=C1C(=O)O[C@H]2C3=C(C)CCC[C@]3(C)C(=O)C[C@@H]12,3.6%,/,/,/,/,/
CCCCOc1ccc(C(=O)NCCc2csc(-c3ccc(OC)cc3)n2)cc1,?,-39.8%,-2.3,i,i,22.4µM*
COc1ccc(NC(=O)c2c(NC(=O)c3ccncc3)sc3c2CCC(C(C)(C)C)C3)cc1 (stereo unspecified),-14.2%,-41.4%,65.7*,i,i,-29.4%
CCOc1ccc(C(=O)Nc2ccc(S(=O)(=O)N(Cc3ccccc3)c3ccccc3)cc2)cc1,-19.4%,-94.5%,-3.9,i,i,1.78µM*
COc1cc2ccccc2cc1C(=O)Nc1cccc(-c2nc3cc(C)c(C)cc3o2)c1,-2.1%,-74.4%,-2.0,i,i,7.08µM*
O=C(C1CC1)N1CCc2cc(Br)cc(S(=O)(=O)Nc3ccc(C(F)(F)F)cc3)c21,-14.2%,-50.3%,65.4*,i,i,?
C=C[C@H]1[C@H](O[C@@H]2O[C@H](CO)[C@@H](O)[C@H](O)[C@H]2O)OC=C(C(=O)OC)[C@H]1C[C@@H]1c2cc(O)c(O)cc2CCN1C(C)=O,7.5%[20.6 µM],/,/,/,/,/
O=C(NCc1cccc(Cl)c1)C1CCN(c2nn3cc(-c4ccc(F)cc4)nc3s2)CC1,-0.1%,0.5%,62.3*,i,i,-5.0%
CCOC(=O)c1cccc(NS(=O)(=O)c2cc(Br)cc3c2N(C(=O)C2CC2)CC3)c1,?,-49.1%,-4.6,i,i,?
SMILES,FH mod,HTT-AS act,DRV1 agonist,GALC G270D act,B2AR arrestin ag,HTT promoter inh
COc1ccc(CCNC(=O)c2cc3c(-c4ccc(OC)c(OC)c4)nn(C)c3s2)cc1OC,31.6µM*,-45.6%,6.0,i,i,-18.8%
Cc1c(C(=O)OC2CCCCCC2)[nH]c2c1C(=O)CC(c1ccc(Cl)cc1)C2 (stereo unspecified),5.1%,-8.6%,-6.5,i,i,6.0%
COc1ccc(C2=CC(c3ccccc3F)n3ncc(C(=O)Nc4ccc(C)cc4)c3N2)cc1 (stereo unspecified),-30.6%,15.2%,-5.1,i,i,-0.1%
O=C(CSc1nc2c(c(=O)[nH]1)CCC2)Nc1cc(C(F)(F)F)ccc1Cl,-5.1%,-8.1%,82.6*,i,i,-17.3%
Cc1ccc(-n2ncc3c(NCc4ccccc4)ncnc32)cc1C,-6.5%,?,36.6,i,i,11.9%
CCN(CC)C(=O)Cn1c(=O)cc(C)c2c(C)nn(-c3cccc(Cl)c3C)c21,-10.4%,4.0%,94.0*,i,i,-8.9%
CC(C)c1ccc(CNC(=O)c2ccc(N3CCCC3)c(NC(=O)NCc3ccccc3)c2)cc1,-17.6%,-19.4%,-31.7,i,i,25.1µM*
CCCCC(CC)CNC(=O)CCCc1nnc2n(CCC)c(=O)c3sccc3n12 (stereo unspecified),-9.7%,-15.5%,80.4*,i,i,-6.6%
Cc1nc(NC(=O)N2CCC[C@H]2C(N)=O)sc1-c1ccnc(C(C)(C)C(F)(F)F)c1,29.4%,/,/,/,/,/
O=C(CSc1ncc(CO)n1Cc1ccccc1)Nc1ccc(C(F)(F)F)cc1,-24.0%,-45.2%,117.6*,i,i,?
O=C(NCCc1csc(-c2cccc(F)c2)n1)c1ccc(Br)o1,-11.5%,-21.8%,93.8*,i,i,?
Cc1ccc(CN2C(=O)C(O)(c3c[nH]c4ccccc34)c3cc(Cl)ccc32)cc1 (stereo unspecified),?,-27.6%,87.0*,i,i,-19.6%
C=C1CCCC2(C)CCC(C(C)(C)OC3OC(C)C(O)C(O)C3OC(=O)/C(C)=C\C)CC12 (stereo unspecified),-12.4%[53.3 µM],/,/,/,/,/
CCCCn1c(NCc2ccc(OC)cc2O)nc2ccccc21,-23.9%,-17.7%,70.1*,i,i,-15.3%
Cc1nc(-c2ccc(Cl)cc2)sc1CCNC(=O)Cc1ccc(F)cc1,-4.9%,-38.2%,-5.1,i,i,31.6µM*

# Source: PubChem BioAssay
